According to publication PMC4336329 (PLoS ONE, 2015):
The campaign covered roughly 310,000 compounds. About 14,000 (4.5%) showed an effect of 50% or more. Effects have a minus sign here. This is one part of a sample in which strong results are shown more often than they occur.

biological target: human ether-à-go-go-related gene (hERG) potassium channel (human, UniProt Q12809); assay: primary screen, population patch clamp on CHO cells stably expressing hERG; higher = less effect of the substance
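Also: peak tail current of the secondary pulse compared with the same well before compound.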

human ether-à-go-go-related gene (hERG) potassium channel, sequence (Q12809 whole entry, looked up): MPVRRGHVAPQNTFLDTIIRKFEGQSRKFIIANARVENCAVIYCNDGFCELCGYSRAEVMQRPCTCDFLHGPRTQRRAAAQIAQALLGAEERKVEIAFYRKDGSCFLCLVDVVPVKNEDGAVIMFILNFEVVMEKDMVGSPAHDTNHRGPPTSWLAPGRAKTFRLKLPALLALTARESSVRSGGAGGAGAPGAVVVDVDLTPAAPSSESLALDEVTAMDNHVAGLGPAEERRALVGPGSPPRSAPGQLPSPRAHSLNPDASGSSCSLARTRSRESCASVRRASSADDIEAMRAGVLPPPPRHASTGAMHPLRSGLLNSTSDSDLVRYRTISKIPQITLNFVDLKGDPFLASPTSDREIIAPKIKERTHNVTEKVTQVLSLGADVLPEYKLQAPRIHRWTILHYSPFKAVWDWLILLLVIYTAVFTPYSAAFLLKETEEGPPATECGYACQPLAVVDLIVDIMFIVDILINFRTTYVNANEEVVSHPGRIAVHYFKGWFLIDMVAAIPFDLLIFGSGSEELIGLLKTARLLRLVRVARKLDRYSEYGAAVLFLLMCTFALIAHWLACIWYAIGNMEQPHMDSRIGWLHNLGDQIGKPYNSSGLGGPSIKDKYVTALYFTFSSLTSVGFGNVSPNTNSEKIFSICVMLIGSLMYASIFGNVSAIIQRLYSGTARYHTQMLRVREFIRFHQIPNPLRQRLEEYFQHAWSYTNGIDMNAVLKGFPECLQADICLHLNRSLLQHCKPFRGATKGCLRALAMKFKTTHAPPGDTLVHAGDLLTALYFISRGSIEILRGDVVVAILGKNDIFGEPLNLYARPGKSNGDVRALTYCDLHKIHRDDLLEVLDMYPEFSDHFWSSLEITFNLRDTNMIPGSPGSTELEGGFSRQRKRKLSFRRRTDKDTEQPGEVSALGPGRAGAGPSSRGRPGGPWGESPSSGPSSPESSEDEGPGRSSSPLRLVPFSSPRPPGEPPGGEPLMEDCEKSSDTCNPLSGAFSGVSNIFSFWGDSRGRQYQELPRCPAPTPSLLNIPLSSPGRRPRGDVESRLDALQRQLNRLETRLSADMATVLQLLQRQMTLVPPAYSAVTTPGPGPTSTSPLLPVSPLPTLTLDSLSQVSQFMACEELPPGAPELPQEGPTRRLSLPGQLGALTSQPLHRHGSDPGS

Row | SMILES | hERG current change (%, negative = inhibition) at 10uM
1 | Cc1ccc(C2N(c3nccs3)C(=O)C3CCCN32)cc1 (stereo not drawn) | -4.54%
2 | Cc1ccc(N2CCN(C(=O)NC3CCCCC3)CC2C)cc1 (stereo not drawn) | 4.09%
3 | COc1ccc(C(CNC(=O)c2cccc(NS(=O)(=O)c3ccc(Br)cc3)c2)N(C)C)cc1 (stereo not drawn) | -61.5%
4 | CCn1nnnc1SCC(=O)c1ccc(NC(C)=O)cc1 | 0.37%
5 | CCOCC(=O)N1CCN(c2cccc(Cl)c2)CC1 | 8.4%
6 | Cc1ccc(S(=O)(=O)NCCSc2ccccc2)cc1[N+](=O)[O-] | -0.246%
7 | COc1ccccc1N1C(=O)c2ccc(C(=O)Nc3ccc(F)cc3)cc2C1=O | 1.07%
8 | Cn1c(O)c(C=Nc2ccccc2-c2ccccc2)c(=O)n(C)c1=O | 4.4%
9 | CC1CN(S(=O)(=O)c2cccc(C(=O)Nc3ccc(S(=O)(=O)NC4=NCCCCC4)cc3)c2)CC(C)O1 (stereo not drawn) | -5.97%
10 | Fc1ccc(-c2csc(N3CCSCC3)n2)cc1 | 17.6%
11 | Cc1[nH]c2ccccc2c1C(=O)C(C)OC(=O)c1ccccc1NCCO (stereo not drawn) | 15%
12 | O=C(c1ccccc1S(=O)(=O)NCC(O)COc1ccc([N+](=O)[O-])cc1)N1CCCCC1 (stereo not drawn) | -56.8%
13 | CCc1ccc(S(=O)(=O)N2c3ccc(C)cc3C3CN(C)CCC32)cc1 (stereo not drawn) | -60.4%
14 | CCCCNC(=O)CCc1nc2cccnc2n1Cc1ccccc1 | -51.7%
15 | CC1CCN(CCCCOc2cccc(C(C)C)c2)CC1.O=C(O)C(=O)O | -71.7%
16 | CC(=C1C(=O)c2ccccc2C1=O)N1CCN(C/C=C/c2ccccc2)CC1 | -55.6%
17 | Cc1ccc2oc(=O)c3cc(C(=O)NCCCN4CCCC(C)C4)sc3c2c1 (stereo not drawn) | -34.9%
18 | CC(C)[C@H](NC(=O)c1ccco1)C(=O)OCC(=O)N1CC(=O)Nc2ccccc21 | 13.3%
19 | CCC(=O)c1ccc2ncccc2c1 | 12.2%
20 | C/C(=N\N1CCCCC1c1cccnc1)c1c(O)n(C2CCCCC2)c(=S)[nH]c1=O (stereo not drawn) | 0.0734%

Row | SMILES | hERG current change (%, negative = inhibition) at 10uM
21 | COc1cc(C(=O)N2CCC(n3cnc4cc(F)ccc43)CC2)cc(OC)c1OC | -56.9%
22 | COc1ccc(C(=O)C2CCN(C(=O)Nc3ccc(C)cc3)CC2)cc1 | -9.82%
23 | CN(CC1CCOCC1)C(=O)c1ccc2nc(Cc3cccc(Cl)c3)oc2c1 | -69.7%
24 | O=C(OCc1ccc([N+](=O)[O-])cc1)c1cc(S(=O)(=O)N2CCCCC2)ccc1N1CCOCC1 | -75.9%
25 | CCOc1ccc(N2C(=O)CC(N3CCN(c4ccc(Cl)cc4)CC3)C2=O)cc1 (stereo not drawn) | 18.5%
26 | CC(=O)c1ccc(N2CCN(C(=O)Nc3ccc(F)cc3)CC2)cc1 | -24.5%
27 | Cc1cc(N2CCN(S(=O)(=O)c3ccccc3)CC2)c2ccccc2n1 | -73.3%
28 | COC(=O)C(NC(=O)c1ccc(Cl)cc1)(Nc1nc(C)cs1)C(F)(F)F (stereo not drawn) | -8.63%
29 | O=C(CN1CCN(Cc2ccccc2Cl)CC1)N/N=C/c1ccco1 | -21.8%
30 | COc1ccc2c(c1)CC/C(=C/c1cc(OC)c(OC)c(OC)c1)C2=O | -1.54%
31 | CC(=O)N1CCN(c2ccccc2NC(=O)c2ccc(C#N)cc2F)CC1 | -49.6%
32 | COc1ccc2no[n+]([O-])c2c1 | 28.1%
33 | Cc1ccc(C)n1-c1ncc(Br)cn1 | 6.58%
34 | c1ccc(CN2CCN(Cc3ccc4c(c3)OCCO4)CC2)cc1 | -10.6%
35 | NC(=O)c1c(NC(=O)c2ccccc2Cl)sc2c1CCC2 | 15.1%
36 | Cc1ccc(C(NC(=O)N2CCCC2)C(Cl)(Cl)Cl)cc1F (stereo not drawn) | 19.1%
37 | CC(C)C[C@H](NC(=O)c1nc[nH]c1C(=O)NCc1ccc(CNC(=O)OC(C)(C)C)cc1)C(=O)OC(C)(C)C | 2.06%
38 | CC(C)Oc1ccc(N2CC(C(=O)Nc3ccccc3F)CC2=O)cc1 (stereo not drawn) | -17.2%
39 | COC(=O)[C@H](CC(C)C)NC(=O)N1CCC(C)CC1 | 16.7%
40 | Cc1cccc(CN2CCN(Cc3cccc4nonc34)CC2CCO)n1 (stereo not drawn) | -24.1%

Row | SMILES | hERG current change (%, negative = inhibition) at 10uM
41 | COc1ccc(-n2c(COc3ccc(Cl)cc3)nnc2SCc2ccc(C#N)cc2)cc1 | 0.977%
42 | COc1ccc(CCN2CC(C(=O)NC3CCCCC3)CC2=O)cc1OC (stereo not drawn) | 10.2%
43 | CC(Sc1nnnn1-c1ccc(O)cc1)C(=O)NC1CCCCC1C (stereo not drawn) | -9.23%
44 | Cc1ccc(CN2CCN(Cc3cc4ccccc4o3)CC2CCO)cc1 (stereo not drawn) | -43.1%
45 | Nc1c(C=C2C=CC(=O)C=C2)c(=O)nc2sc(CC(=O)N3CCCC3)nn12 | 8.79%
46 | Cc1nnc(-c2ccccc2)nc1N1CCOCC1 | -10.2%
47 | CSc1ccc(C(=O)C2CCCN(C(=O)c3ccc4c(c3)OCO4)C2)cc1 (stereo not drawn) | -34%
48 | COc1cc(OC)cc(-c2cc3nc(C)c(CCC(=O)O)c(C)n3n2)c1 | 26%
49 | CC(/C=C/c1ccccc1)=N/NC(=O)c1cc([N+](=O)[O-])cc([N+](=O)[O-])c1 | 8%
50 | O=c1[nH]cnc2cc(-c3ccc(Br)cc3)sc12 | 12.3%
51 | CC(C)(C)c1csc(NC(=O)c2ccccc2O)n1 | -0.0514%
52 | O=C(NCC1CCCO1)c1ccc2c(=O)n(Cc3ccco3)c(SCC(=O)N3CCCC3)nc2c1 (stereo not drawn) | -79.3%
53 | Cc1ccccc1CSc1nnc(-c2cccs2)n1Cc1ccco1 | -41.7%
54 | CCCCn1c(=O)c(F)cn(Cc2ccc(OC)c([N+](=O)[O-])c2)c1=O | -25.2%
55 | CC1=CC2=NC(=O)CC(C)(C(=O)N(CC(=O)NC3CCCC3)c3cc(C)cc(C)c3)N2C=C1 (stereo not drawn) | 17.9%
56 | Cc1cc(N2CCCCC2)nc2ccc(NC(=O)c3ccc(Br)o3)cc12 | -52.9%
57 | CN(C)CCCNC(=O)N1c2ccccc2Sc2ccccc21 | 1.39%
58 | CCCc1cc(N2CCCC(C(=O)Nc3cc(Cl)ccc3OC)C2)n2ncnc2n1 (stereo not drawn) | -70.8%
59 | O=C(NCCCN1CCCCCC1)c1cc2c(=O)oc3ccccc3c2s1 | -60.5%
60 | Cc1nc(Nc2nc(-c3ccccc3)cc(=O)[nH]2)nc2ccccc12 | -3.73%
